# Assay outcomes deposited in PubChem by National Center for Advancing Translational Sciences (NCATS).
# Hits are enriched below; roughly 19% of the tested compounds scored in any of these assays.
# IL1B secr inh = inhibitors of inflammasome signaling (IL-1 beta secretion). hit rate 4.7% among 360,000. activity change, % at 57.5 µM. THP-1 LPS/ATP IL-1B secretion, AlphaLISA, 16 h; hits give low values; in the data active = activity change below about -50%; inconclusive = mostly about -30% to -49%
#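 THP-1 cells pretreated 1 hr with compounds (up to 57.5 uM final), then stimulated with LPS (250 ng/mL final) plus ATP (1.25 mM final); secreted IL-1B measured by AlphaLISA after 16 hr, decreased signal indicating inhibition.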
# TDP1 cell noCPT = qHTS for Inhibitors of human tyrosyl-DNA phosphodiesterase 1 (TDP1): qHTS in cells in absence of CPT; DT40 Tdp1-/- hTDP1 cells, no CPT, ATP luminescence, 48 h; AID 686978, 2013; Potency, µM (titrated, usually from 46.2 µM), for inactives: at the top dose activity change, negative = growth inhibition, usual class: inhibitors; hit rate 15% among 420,000; note: potency is the fitted concentration of half-maximal effect; nearly all actives have a fitted effect of over 55% in size
#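 Camptothecin absent (DMSO only). Human TDP1-complemented DT40 knockout cells, 400 cells/well, 37 °C for minimum 48 hr; ATP measured via CellTiter-Glo, 30 min dark incubation, luminescence.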
# HT1080 IDH1KD tx = toxicity to HT-1080 IDH1 knockdown cells (counter line); hit rate 2% among 360,000; Potency, µM (top dose mostly 46.1 µM), for the others: at the highest dose activity, negative = toxicity, hits mostly cytotoxic; AID 686971; HT-1080 IDH1 knockdown viability, ATP luminescence, 48 h;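 note: potency is the fitted concentration of half-maximal effect; 0% = DMSO wells and -100% = cell-free medium wells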
#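 % activity derives from luminescence (CellTiter-Glo), normalised to DMSO and no-cell wells. HT-1080-IDH1KD cells, 750/well, had 48 h compound exposure at 37 °C.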
# HT1080NT lethal = kills 2HG-producing HT-1080-NT fibrosarcoma cells; HT-1080-NT fibrosarcoma viability, CellTiter-Glo ATP luminescence, 48 h; Potency, µM (doses to about 46.1 µM), without a hit: at the top dose activity, negative = less viability, usual class: cytotoxic; hit rate 1.6% among 360,000; AID 686970;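 note: NT is the 2HG producing partner of a matched IDH1 knockdown line; potency is the fitted concentration of half-maximal effect; 0% = DMSO-treated cells and -100% = media-only wells without cells; nearly all actives have a fitted effect of over 55% in size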
#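 Toxicity toward the 2HG-producing NT line was scored as %Activity, normalised to DMSO and no-cell wells, from CellTiter-Glo luminescence after 48 hours' treatment.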
# ELG1 DNA repair = ELG1-dependent DNA repair inhibition. HEK293T ELG1-luciferase reporter, luminescence, 16 h; DNA damage induced by 5-fluorouridine. Potency, µM (titrated, usually from 46.1 µM), without a hit: at the highest dose activity change, negative = inhibition, usual class: inhibitors. hit rate 2.3% among 330,000. AID 504467; note: potency is the fitted concentration of half-maximal effect; nearly all actives have a fitted effect of over 55% in size
#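 Luminescence from the luciferase reporter, measured 30 min after ONE-Glo reagent at room temperature, was the read-out. Beforehand, 2,000 cells per well were exposed for 16 hr at 37 °C to 5-fluorouridine together with compound or vehicle.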
# DT40 TDP1 CPT = growth inhibition of DT40 Tdp1-/-;hTDP1 cells with camptothecin (screen for TDP1 inhibitors). chicken DT40 Tdp1-/-;hTDP1 cells + 20 nM CPT, ATP luminescence, 48 h. Potency, µM (doses to about 46.2 µM), for inactives: at the highest dose activity change, negative = growth inhibition, usual class: inhibitors. hit rate 12% among 420,000. AID 686979; note: potency is the fitted concentration of half-maximal effect; nearly all actives have a fitted effect of over 55% in size
#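 Chicken DT40 Tdp1-/- cells stably complemented with human TDP1 were seeded at 400 cells/well in medium containing 20 nM camptothecin, exposed to pin-transferred compounds, and grown at 37 °C for at least 48 hr. Viability was read as ATP luminescence.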
# An asterisk follows results filed as active; ? = inconclusive; . = not tested or not shown. Unless noted, calls come from the whole dose curve; as a rule, active = well fitted curve in the direction sought with a large enough effect; inconclusive = small, poorly fitted or top-dose-only effect, or another doubt; inactive = no such curve, though single readings can be large; an effect the other way counts as inactive or inconclusive. Unless noted, % is set by controls: 0 for no effect and ±100 for the full control effect.
SMILES,IL1B secr inh,TDP1 cell noCPT,HT1080 IDH1KD tx,HT1080NT lethal,ELG1 DNA repair,DT40 TDP1 CPT
CN(C)C(=O)c1ccc(-c2ccc3ncnc(NC4CCNCC4)c3c2)cc1,.,-3%,.,.,.,7%
COc1ccccc1CNc1nc2nc(C)c(Cl)c(C)n2n1,.,?,.,.,.,-21%
CCc1nn(CC(=O)N2CCN(c3cccc(C(F)(F)F)c3)CC2)c(=O)c2cccn12,.,-22%,.,.,.,-13%
CCn1c(SCC(=O)c2cc(OC)ccc2OC)nc2c1c(=O)n(C)c(=O)n2C,.,.,.,.,-16%,.
CCC(=O)Nc1cccc(NC(=O)c2ccccc2Cl)c1,-18,6%,4%,11%,0%,7%
O=C(CCCc1cccs1)Nc1nc(-c2ccc(F)cc2)cs1,-18,8.2µM*,-22%,-19%,19%,?
O=C(O)CCCC(=O)Nc1nc(-c2ccccc2)cs1,8,-8%,15%,8%,7%,1%
CNc1snc(C)c1C(=O)OCC(=O)Nc1ccc(C)cc1F,-7,10µM*,-23%,-9%,13µM*,?
O=C(c1ccc(F)cc1)N1CCN(CCc2ccncc2)CC1,.,-25%,.,.,.,-14%
COC(=O)/C=C/c1ccc2c(c1)S(=O)(=O)N(Cc1ccc(OC)cc1)[C@H]2CC(=O)OC,-10,?,-2%,0%,.,?
COc1ccc(CCC(=O)Nc2ccc(S(=O)(=O)N3CCOCC3)cc2)cc1,19,-21%,0%,4%,15%,?
O=C(NN=Cc1c(F)c(F)c(F)c(F)c1F)c1ccc(NS(=O)(=O)c2cccs2)cc1,-99*,?,-3%,-1%,1%,?
COc1cc(COc2cc(N)c(Cl)cc2C(=O)CCC2CCN(CCNS(C)(=O)=O)CC2)cc(OC)c1,.,16µM*,.,.,.,27µM*
COc1ccc(-c2nc3sc(CCNS(=O)(=O)c4ccccc4)c(C)n3n2)cc1,.,-20%,.,.,.,17%
Cc1ccc2ccc3cc(C(=O)Nc4ccc(C)c(F)c4)nc3c2[nH]1,.,16µM*,.,.,.,?
NC(=S)N=Nc1c(O)n(CCCl)c2ccccc12,-8,2.6µM*,1%,-3%,-2%,13µM*
CCOC(=O)/C=c1/s/c(=C\c2c(OC)ccc3ccccc23)c(=O)n1CC(=O)NCC1CCCO1 (configuration not stated),6,26µM*,?,16µM*,.,23µM*
CCOC(=O)c1cc(-c2ccc(C)cc2)n(CCC(=O)NCCc2ccc(C)cc2)c1C,.,18µM*,.,.,.,?
Cc1csc(NC(=O)Cc2coc3cc(C)c(C(C)C)cc23)n1,?,16µM*,23µM*,?,?,13µM*
COc1cc(/C=C/C(=O)c2ccc3c(c2)OCCO3)cc(OC)c1OC,-94*,?,?,-11%,?,?
COc1ccccc1NC(=O)COc1ccc(-c2nn(C)c(=O)c3ccccc23)cc1,-8,7.3µM*,-26%,-28%,16µM*,13µM*
